Measurements reported in ChEMBL document CHEMBL3988442, “University of Dundee, Small-Polar-MMV Screening Library” (2021).
For some assays here: Measured potencies and affinities stand elsewhere.

What was measured:
Parameters in all cases: scale not given: direction of the effect not stated beside the values
[1] = target: Protein translocase subunit SecA (Escherichia coli (strain K12)) (UniProt P10408); assay: Assay to Identify E. coli SecA ATPase Inhibitors; format: functional; conditions: 30 µM
[2] = target: T1, Ubiquitin-activating enzyme e1, putative (Leishmania donovani (strain BPK282A1)) (UniProt E9BSI1); assay: Leishmania donovani Ubiquitin Activating Enzyme (LdE1); format: functional; conditions: 30 µM
T1 sequence (whole entry): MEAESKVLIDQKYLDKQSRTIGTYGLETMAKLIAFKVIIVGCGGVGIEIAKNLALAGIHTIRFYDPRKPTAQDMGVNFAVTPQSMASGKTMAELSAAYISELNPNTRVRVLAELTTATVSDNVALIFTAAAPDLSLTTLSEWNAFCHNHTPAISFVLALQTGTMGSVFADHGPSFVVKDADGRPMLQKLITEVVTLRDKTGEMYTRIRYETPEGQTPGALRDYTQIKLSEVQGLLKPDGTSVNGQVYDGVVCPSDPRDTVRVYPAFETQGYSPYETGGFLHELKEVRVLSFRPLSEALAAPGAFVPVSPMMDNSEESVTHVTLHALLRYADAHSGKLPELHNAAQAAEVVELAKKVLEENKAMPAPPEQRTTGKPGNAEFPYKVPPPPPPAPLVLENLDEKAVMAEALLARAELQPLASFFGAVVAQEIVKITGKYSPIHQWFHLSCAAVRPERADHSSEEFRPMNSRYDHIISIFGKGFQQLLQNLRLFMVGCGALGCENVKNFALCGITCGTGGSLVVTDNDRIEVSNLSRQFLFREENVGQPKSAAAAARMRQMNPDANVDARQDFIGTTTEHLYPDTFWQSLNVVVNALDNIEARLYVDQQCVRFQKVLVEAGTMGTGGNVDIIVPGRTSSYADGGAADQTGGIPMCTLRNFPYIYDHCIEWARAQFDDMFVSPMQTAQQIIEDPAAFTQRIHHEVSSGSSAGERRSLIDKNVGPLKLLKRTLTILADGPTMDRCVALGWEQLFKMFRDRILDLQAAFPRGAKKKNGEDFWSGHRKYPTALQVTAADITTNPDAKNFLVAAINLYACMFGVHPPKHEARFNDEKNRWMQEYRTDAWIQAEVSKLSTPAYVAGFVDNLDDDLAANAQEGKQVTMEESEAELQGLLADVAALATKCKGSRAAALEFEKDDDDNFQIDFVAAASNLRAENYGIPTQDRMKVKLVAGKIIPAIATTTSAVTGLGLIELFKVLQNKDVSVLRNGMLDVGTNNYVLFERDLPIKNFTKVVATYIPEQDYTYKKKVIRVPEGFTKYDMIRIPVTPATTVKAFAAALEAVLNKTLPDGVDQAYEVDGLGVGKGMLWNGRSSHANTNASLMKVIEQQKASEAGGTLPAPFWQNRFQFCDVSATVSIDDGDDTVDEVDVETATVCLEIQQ

[3] = target: AMP-activated protein kinase, AMPK (Homo sapiens) (UniProt P54646+O43741+P54619+Q9UGJ0+Q9Y478+Q13131+Q9UGI9); assay: AMP-dependent Kinase enzyme assay. An in vitro enzyme assay that detects ADP turnover that is directly proportional to AMPK activity. This uses naive AMPK that is activated during the assay with MK-8722; format: functional; conditions: 30 µM
[4] = target: Sialic acid-binding Ig-like lectin 9 (Homo sapiens) (UniProt Q9Y336); assay: Hs-Siglec9 ALPHAscreen SOP 20170721; conditions: 10 µM
Trypanosoma cruzi = assay: Trypanosoma cruzi phosphomannomutase and mannose-1-phosphate guanylyltransferase assay; format: functional; conditions: 10 µM
[5] = target: T2, Arginase-2, mitochondrial (Homo sapiens) (UniProt P78540); assay: in vitro enzyme assay to detect the production of urea directly proportional to the activity of Arginase II; format: functional; conditions: 33.3 µM; note: in the data most compounds retested in dose-response had high values
T2 sequence (whole entry): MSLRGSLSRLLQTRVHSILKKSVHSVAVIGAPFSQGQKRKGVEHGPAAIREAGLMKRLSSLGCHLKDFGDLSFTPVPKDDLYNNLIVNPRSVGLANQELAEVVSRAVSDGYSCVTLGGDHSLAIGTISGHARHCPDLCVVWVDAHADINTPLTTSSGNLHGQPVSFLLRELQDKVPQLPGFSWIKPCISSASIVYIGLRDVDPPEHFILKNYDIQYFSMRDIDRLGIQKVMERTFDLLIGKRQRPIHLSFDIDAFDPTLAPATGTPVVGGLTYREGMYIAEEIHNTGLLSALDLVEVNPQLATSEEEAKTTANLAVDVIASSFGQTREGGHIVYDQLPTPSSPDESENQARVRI

[6] = target: T3, Proteasome subunit beta (Trypanosoma cruzi) (UniProt O96673); assay: Trypanosoma cruzi proteasome chymotrypsin-like activity (TcProtChymo) assay.; note: in the data most compounds retested in dose-response had high values; format: functional; conditions: 9.37 µM
T3 sequence (whole entry): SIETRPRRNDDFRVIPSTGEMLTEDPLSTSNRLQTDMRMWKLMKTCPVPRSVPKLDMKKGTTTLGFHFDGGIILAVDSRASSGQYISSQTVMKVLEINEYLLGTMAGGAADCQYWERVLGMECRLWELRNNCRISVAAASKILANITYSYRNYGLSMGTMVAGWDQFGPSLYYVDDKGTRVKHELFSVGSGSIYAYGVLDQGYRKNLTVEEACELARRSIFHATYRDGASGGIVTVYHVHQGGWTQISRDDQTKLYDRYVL

Homo sapiens = species on record: Homo sapiens; assay: To identify inhibition of the IFN signalling (Jak-Stat) pathway via expression of an eGFP reporter gene under the control of an IFN-stimulated response element (ISRE) containing MxA promoter.; format: functional; conditions: 30 µM
[7] = target: T4, Tyrosyl-tRNA synthetase, putative (Trypanosoma cruzi (strain CL Brener)) (UniProt Q4DSP6); assay: Trypanosoma cruzi tyrosyl tRNA synthetase (TcYRS) _High Tyrosine SOP; format: functional; conditions: 30 µM; note: in the data most compounds retested in dose-response had high values
T4 sequence (whole entry): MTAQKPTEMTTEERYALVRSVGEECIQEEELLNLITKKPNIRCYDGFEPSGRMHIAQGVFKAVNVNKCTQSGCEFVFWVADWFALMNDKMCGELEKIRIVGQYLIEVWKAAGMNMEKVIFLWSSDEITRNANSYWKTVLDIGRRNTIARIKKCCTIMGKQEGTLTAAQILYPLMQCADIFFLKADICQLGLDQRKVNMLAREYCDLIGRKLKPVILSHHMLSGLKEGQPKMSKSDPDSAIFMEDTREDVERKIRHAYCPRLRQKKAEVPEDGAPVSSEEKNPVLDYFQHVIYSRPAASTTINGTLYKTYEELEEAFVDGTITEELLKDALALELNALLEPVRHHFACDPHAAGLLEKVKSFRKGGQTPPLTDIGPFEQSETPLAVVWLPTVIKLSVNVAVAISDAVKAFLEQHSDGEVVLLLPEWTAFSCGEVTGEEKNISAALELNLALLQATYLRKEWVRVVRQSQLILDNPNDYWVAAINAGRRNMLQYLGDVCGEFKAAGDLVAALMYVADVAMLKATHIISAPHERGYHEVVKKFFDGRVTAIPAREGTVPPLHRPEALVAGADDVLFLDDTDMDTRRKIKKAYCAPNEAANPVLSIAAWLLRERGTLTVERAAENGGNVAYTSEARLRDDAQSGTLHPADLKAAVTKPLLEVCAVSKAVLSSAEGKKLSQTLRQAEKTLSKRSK

[8] = target: T4, Tyrosyl-tRNA synthetase, putative (Trypanosoma cruzi (strain CL Brener)); assay: Trypanosoma cruzi tyrosyl tRNA synthetase (TcYRS) SOP; format: functional; conditions: 30 µM
[9] = target: Chromo domain-containing protein 1 (Saccharomyces cerevisiae (strain ATCC 204508 / S288c) (Baker's yeast)) (UniProt P32657); assay: ScCHD-1 Enzyme Inhibition Assay; format: functional; conditions: 30 µM; note: in the data most compounds retested in dose-response had high values
Chromo domain-containing protein 1 (Saccharomyces cerevisiae (strain ATCC 204508 / S288c) (Baker's yeast)), sequence (P32657 whole entry, the tested form may be a part): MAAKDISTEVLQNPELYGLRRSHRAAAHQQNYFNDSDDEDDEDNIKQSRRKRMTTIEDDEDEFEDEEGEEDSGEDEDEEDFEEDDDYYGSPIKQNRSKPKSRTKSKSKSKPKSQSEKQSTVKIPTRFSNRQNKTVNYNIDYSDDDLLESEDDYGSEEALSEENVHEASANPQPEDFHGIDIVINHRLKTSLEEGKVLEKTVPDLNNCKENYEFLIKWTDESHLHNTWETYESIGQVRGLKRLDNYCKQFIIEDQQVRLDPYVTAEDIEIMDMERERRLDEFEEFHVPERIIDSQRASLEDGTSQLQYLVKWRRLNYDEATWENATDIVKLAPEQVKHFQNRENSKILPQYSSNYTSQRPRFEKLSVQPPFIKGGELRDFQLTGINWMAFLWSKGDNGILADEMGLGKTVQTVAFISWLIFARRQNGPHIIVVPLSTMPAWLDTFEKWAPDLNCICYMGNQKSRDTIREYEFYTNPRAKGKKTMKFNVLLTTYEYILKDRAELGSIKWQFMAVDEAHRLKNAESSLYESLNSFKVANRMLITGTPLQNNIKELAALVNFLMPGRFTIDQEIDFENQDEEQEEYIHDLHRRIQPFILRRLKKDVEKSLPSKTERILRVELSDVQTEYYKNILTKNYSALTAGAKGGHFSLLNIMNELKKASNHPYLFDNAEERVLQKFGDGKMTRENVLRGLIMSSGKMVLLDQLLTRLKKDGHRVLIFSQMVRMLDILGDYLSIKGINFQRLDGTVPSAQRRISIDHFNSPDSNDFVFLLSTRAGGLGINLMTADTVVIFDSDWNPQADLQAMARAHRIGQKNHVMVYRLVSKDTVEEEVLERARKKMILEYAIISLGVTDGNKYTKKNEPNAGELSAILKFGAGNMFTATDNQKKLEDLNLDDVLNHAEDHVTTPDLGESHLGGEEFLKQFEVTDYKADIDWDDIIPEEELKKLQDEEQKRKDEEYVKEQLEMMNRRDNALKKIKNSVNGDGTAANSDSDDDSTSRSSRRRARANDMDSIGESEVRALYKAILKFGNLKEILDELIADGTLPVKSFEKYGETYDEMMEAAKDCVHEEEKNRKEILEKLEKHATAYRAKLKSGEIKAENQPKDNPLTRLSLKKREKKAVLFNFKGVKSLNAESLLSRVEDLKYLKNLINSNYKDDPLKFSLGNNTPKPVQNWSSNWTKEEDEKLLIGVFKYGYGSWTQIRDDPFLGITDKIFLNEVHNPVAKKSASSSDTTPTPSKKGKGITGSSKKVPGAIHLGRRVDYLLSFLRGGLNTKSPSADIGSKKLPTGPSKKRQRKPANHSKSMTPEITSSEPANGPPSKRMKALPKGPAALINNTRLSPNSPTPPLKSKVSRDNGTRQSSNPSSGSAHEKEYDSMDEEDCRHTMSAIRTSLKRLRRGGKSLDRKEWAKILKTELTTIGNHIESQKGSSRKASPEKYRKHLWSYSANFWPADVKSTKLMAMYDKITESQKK

Protein translocase subunit SecA (Escherichia coli (strain K12)), sequence (P10408 whole entry): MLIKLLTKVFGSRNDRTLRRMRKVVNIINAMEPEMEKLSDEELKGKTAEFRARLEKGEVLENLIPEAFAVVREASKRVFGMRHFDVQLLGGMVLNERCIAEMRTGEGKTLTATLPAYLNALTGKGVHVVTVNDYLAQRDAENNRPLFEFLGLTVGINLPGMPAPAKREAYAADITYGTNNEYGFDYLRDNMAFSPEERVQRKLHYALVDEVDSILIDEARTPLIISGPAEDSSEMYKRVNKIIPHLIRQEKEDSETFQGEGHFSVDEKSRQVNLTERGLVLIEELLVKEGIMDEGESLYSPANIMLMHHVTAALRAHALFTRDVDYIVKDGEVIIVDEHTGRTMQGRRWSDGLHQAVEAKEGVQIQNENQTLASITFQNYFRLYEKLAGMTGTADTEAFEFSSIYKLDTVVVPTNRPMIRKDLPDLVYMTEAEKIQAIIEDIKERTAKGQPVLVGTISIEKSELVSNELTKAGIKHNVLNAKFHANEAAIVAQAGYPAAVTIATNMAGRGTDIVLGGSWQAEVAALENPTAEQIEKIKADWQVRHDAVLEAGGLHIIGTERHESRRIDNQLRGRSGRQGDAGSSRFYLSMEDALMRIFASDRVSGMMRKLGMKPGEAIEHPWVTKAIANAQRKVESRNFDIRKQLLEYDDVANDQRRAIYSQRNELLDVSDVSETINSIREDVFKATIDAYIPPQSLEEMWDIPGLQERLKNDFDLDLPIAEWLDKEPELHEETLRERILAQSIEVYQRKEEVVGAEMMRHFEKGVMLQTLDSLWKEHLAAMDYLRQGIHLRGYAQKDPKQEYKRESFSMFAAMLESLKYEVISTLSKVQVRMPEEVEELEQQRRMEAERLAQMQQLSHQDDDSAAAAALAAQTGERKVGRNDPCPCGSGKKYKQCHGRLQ
Sialic acid-binding Ig-like lectin 9 (Homo sapiens), sequence (Q9Y336 whole entry): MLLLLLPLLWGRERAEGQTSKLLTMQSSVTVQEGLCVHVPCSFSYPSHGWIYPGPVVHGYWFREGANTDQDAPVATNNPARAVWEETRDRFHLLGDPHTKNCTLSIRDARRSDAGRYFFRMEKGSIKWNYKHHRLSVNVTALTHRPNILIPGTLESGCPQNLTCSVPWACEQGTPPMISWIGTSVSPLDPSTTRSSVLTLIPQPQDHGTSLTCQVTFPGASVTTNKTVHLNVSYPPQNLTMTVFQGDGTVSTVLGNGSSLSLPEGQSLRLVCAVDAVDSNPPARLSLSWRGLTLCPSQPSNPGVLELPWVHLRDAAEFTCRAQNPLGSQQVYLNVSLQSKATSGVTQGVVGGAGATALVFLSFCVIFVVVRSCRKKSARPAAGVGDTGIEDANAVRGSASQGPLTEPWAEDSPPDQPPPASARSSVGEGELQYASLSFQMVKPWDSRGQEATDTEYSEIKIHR

SMILES | Percent Effect [1] | Percent Effect [2] | Percent Effect [3] | Percent Effect [4] | Percent Effect (Trypanosoma cruzi) | Percent Effect [5] | Percent Effect [6] | Percent Effect (Homo sapiens) | Percent Effect [7] | Percent Effect [8] | Percent Effect [9]
O=C(CCNS(=O)(=O)c1ccccc1)NCc1ccoc1 | -5.05% | 5.33% | -0.901% | 7.78% | 7.11% | -0.521% | 12% | 12.9% | 8.2% | 16.1% | -4.93%
Cc1cnc(N2CCn3cc(CNC(=O)CC4CC4)nc3C2)nc1 | -3.53% | -2.67% | 7.96% | -5.68% | -2.76% | 2.1% | -6.78% | 10.1% | -8.51% | -16.7% | -5.33%
CC(C)Oc1ncccc1CNC(=O)N1CCC1c1ccccc1 (stereo unspecified) | -7.94% | 13.2% | -8.45% | 2.16% | 11.3% | -0.766% | 9.69% | 23.3% | 7.35% | 17.1% | -12%
COC(=O)CCC(=O)N1CCC2(CN(Cc3cccc(F)c3)C2)C1 | -1.57% | 0% | 35.4% | 0.909% | 1.54% | -52.5% | 1.71% | -9.09% | -2.08% | -2.5% | -1.45%
O=c1ccc(-c2ccccc2F)nn1CCN1CCCS1(=O)=O | -6.51% | 13.5% | -4.96% | 22.3% | 6.16% | 3.72% | 1.29% | -2.29% | 1.07% | 8.64% | -10.9%
CCc1cnc(CN(C)C2CCN(CCc3cccs3)C2)o1 (stereo unspecified) | -4.76% | 15.8% | -3.51% | -0.997% | -2.89% | -5.4% | 12.3% | 2.05% | 10.3% | 18.5% | -5.25%
c1ccc(-c2cc(CN3CCC(c4ccn[nH]4)CC3)on2)cc1 | -3.15% | -2.7% | -3.14% | 8.25% | -1.54% | -0.952% | 17.2% | 42.5% | 0.529% | 7.32% | -3.02%
Cc1occc1C(=O)N1CCC[C@]2(C[C@@H](OCc3ccncc3)CO2)C1 | 0.103% | 10.7% | 1.3% | 1.1% | -1.16% | -23.5% | 16.4% | -0.395% | 7.29% | 22.5% | -5.63%
COc1cc(CN(C)C(=O)NCCC2CCCO2)ccc1SC (stereo unspecified) | -3% | 8.11% | -5.1% | 2.6% | 0.781% | 0.833% | 10.1% | -25.6% | -13.9% | 3.66% | -5.8%
Cc1nc(CN2CCC3(CCCN(Cc4cnn(C)c4)C3)C2=O)cs1 (stereo unspecified) | 2.6% | 10.7% | -6.96% | 4.34% | -5.79% | -57.2% | 10.3% | -6.36% | 3.12% | 10% | -5.7%
Cc1nn(C)c(C)c1CC(=O)N1CCC(N(C)c2cccnn2)CC1 | 0.112% | 15.8% | 0.809% | -2.31% | -2.82% | 4.98% | 10.5% | 42.1% | 3.43% | 4.88% | -9.53%
c1ccc2cc(OCCN3CCOC(Cn4cncn4)C3)ccc2c1 (stereo unspecified) | -4.49% | 6.33% | -0.381% | 14% | 2.77% | -1.5% | 10.3% | 5.72% | 4.17% | 10.1% | -6.36%
CCOCCn1nc(C)cc1C(=O)N1CCN(C(C)C)C(CC)C1 (stereo unspecified) | -4.36% | 2.7% | -2.68% | 4.47% | 6.56% | -1.43% | 10.9% | 10.2% | 3.7% | 12.2% | -1.83%
Cc1ccc(-n2nnc(CC(=O)N3CCSCC3)c2C)cc1 | -3.7% | 20.8% | -1.3% | 11.8% | 3.83% | -5.52% | 11.2% | -2.27% | 5.38% | 21% | -9.71%
CC(C)Oc1ncnc2c1CCN(C(=O)c1cccn1C)CC2 | -3.69% | 13.3% | 9.51% | -7.87% | -4.53% | -3.03% | 11.2% | 9.21% | 2.13% | 8.97% | -0.243%
Cc1nc(C)n(C2CCCN(C(=O)COCc3ccccc3)C2)n1 (stereo unspecified) | -0.388% | 0% | 25.2% | 9.37% | 2.25% | 1.78% | -4.22% | 4.38% | 3.88% | 12.2% | -7.13%
